Sampled rows, rich in hits. Any-hit rate of the full collection: about 6.9%.
SW480 rerep = inducers of DNA re-replication in SW480 colon cancer cells | SW480 DNA re-replication, Hoechst DNA content imaging, 48 h | Potency, µM (top dose mostly 46.1 µM), actives largely listed as activators | hit rate 1.8% among 340,000 | AID 624297; further: nearly all actives have a fitted effect of over 55% in size
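DNA re-replication was detected as more nuclei of elevated Hoechst intensity after 48 hr exposure to compound (23 nL pinned per well of 250 cells).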
KB-V1 cytotox = KB-V1 MDR subline cytotoxicity. KB-V1 MDR cells viability, CellTiter-Glo, 72 h. Potency, µM (series often up to 46.1 µM), actives largely listed as cytotoxic. hit rate 3.4% among 400,000; further: nearly all actives have a fitted effect of over 60% in size
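Following 72 h at 37 degrees C with compound, KB-V1 cell viability was read by CellTiter-Glo luminescence, medium being phenol-red-free DMEM plus 10% FBS; concentration-response parameters came from normalized, curve-fitted qHTS data.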
Giardia killer = Giardia lamblia killing | Giardia lamblia trophozoite viability | AID 540267 | hit rate 0.15% among 340,000 | activity change, % at 7.66 µM, hits read low; in the data active means activity change below about -80%; inconclusive means between about -30% and that limit;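 further: parasites exposed to compound for two days anaerobically before the ATP read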
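Each well holds 100 Giardia trophozoites and compound. After two days (48 hrs) at 37 deg C in anaerobic conditions, ATP is quantified by luminescence.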
ASM inhibitor = human S-ASM enzyme inhibition; AID 504937; Potency, µM (doses to about 57.5 µM), usual class: inhibitors; P17405; hit rate 0.006% among 340,000; placental ASM, HMU-PC fluorogenic substrate, 60 min
Target sequence (P17405 47-631 limits assumed): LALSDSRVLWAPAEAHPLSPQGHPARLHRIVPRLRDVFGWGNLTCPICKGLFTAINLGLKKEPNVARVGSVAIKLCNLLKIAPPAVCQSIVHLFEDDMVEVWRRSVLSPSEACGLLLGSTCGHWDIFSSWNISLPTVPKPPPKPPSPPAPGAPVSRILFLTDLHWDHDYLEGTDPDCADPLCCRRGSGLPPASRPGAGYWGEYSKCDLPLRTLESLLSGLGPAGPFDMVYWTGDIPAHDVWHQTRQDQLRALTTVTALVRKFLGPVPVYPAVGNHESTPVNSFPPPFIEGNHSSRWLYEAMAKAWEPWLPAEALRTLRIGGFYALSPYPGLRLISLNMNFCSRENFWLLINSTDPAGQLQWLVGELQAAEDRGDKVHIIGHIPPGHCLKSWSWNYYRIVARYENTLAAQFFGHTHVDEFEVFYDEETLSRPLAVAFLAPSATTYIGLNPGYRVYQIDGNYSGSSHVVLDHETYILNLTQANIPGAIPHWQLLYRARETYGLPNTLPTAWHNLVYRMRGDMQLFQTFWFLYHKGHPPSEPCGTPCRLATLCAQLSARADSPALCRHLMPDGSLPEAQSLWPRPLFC
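Steps: dispense placental human ASM, pin compound, wait 10 min at room temperature, add HMU-PC0 substrate at 9 uM final, incubate 60 min at 37 °C, add stop solution raising pH to 10, read fluorescence.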
MCF10A rereplic = inducers of DNA re-replication in MCF 10A breast cells; MCF 10A DNA re-replication, Hoechst nuclear intensity, 48 h; Potency, µM (top dose mostly 46.1 µM), hits mostly activators; hit rate 2.9% among 350,000; AID 624296; further: nearly all actives have a fitted effect of over 50% in size
KB-3-1 tox = KB-3-1 parental cell cytotoxicity; KB-3-1 viability, CellTiter-Glo ATP luminescence, 72 h; Potency, µM (series often up to 46.1 µM), most hits filed as cytotoxic; hit rate 1.4% among 400,000; AID 1347075; further: nearly all actives have a fitted effect of over 60% in size
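Cells are dispensed, compounds pinned in, plates held at 37 °C for 72 h, then CellTiter-Glo is added and luminescence read after 10 minutes. Cell line: parental KB-3-1 in phenol-red-free DMEM, 10% FBS.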
Hits are given with their value; - = inactive; ? = inconclusive; . = not tested or not shown. Unless noted, the call rests on the fitted dose curve; in most records, active means well fitted curve in the direction sought with a large enough effect; inconclusive means small, poorly fitted or top-dose-only effect, or another doubt; inactive means no such curve, though single readings can be large; an effect the other way counts as inactive or inconclusive.

SMILES | SW480 rerep | KB-V1 cytotox | Giardia killer | ASM inhibitor | MCF10A rereplic | KB-3-1 tox
CN(C)c1ccc(S(=O)(=O)NCC(=O)NCCC2=CCCCC2)cc1[N+](=O)[O-] | - | 18µM | - | - | - | -
NC(=O)c1ccc(NC(=O)COC(=O)/C=C/c2cn(-c3ccccc3)nc2-c2cccnc2)cc1 | 5.2µM | - | - | - | - | -
O=C(CN(C1CC1)S(=O)(=O)c1ccc(S(=O)(=O)NC2CCCCC2)cc1)Nc1ccccc1 | ? | - | - | - | - | ?
CCN1CCN(c2c(C=O)c(Cl)nc3ccc(OC)cc23)CC1 | - | - | ? | - | - | -
Cc1ccc(-c2csc(=Nc3ccc(F)cc3)n2Cc2ccc3c(c2)OCO3)cc1C | . | - | . | . | . | -
Cc1cc(C)cc(N2C(=O)CS(=O)(=O)C23C(=O)N(C)c2ccccc23)c1 (configuration not stated) | . | - | . | . | . | -
COc1c(S(=O)(=O)NCCCn2ccnc2)ccc(Cl)c1Cl | ? | - | - | - | 12µM | -
CC(C)(C)c1nc(NCCN2CCOCC2)c2nnn(Cc3ccccc3Cl)c2n1 | - | - | - | ? | ? | ?
O=C(O)c1ccc(N/N=C/c2ccc(-c3ccc(Cl)cc3Cl)o2)cc1 | 23µM | - | - | - | ? | 23µM
O=C(NCCNc1ccc([N+](=O)[O-])cc1)c1cccc(Br)c1 | - | - | - | - | - | -
O=C(Nc1cc(Cl)ccc1Cl)C1(c2cccs2)CCOCC1 | . | - | . | . | . | -
COc1ccccc1Cn1cc(C(=O)c2ccc(C)cc2)c(=O)c2cc(C)ccc21 | . | - | . | . | . | -
CCc1ccc2nc(N(CCN(CC)CC)C(=O)c3cccs3)sc2c1 | . | - | . | . | . | -
CCOC(=O)c1sc(-c2ccc(F)cc2)cc1N | - | - | - | - | ? | -
CCOc1ccc(-n2nc3cc(C)c(N)cc3n2)cc1 | 16µM | - | - | - | 18µM | -
CCc1ccc(/C=C/C(=O)C2C(=O)c3ccccc3C2=O)cc1 | ? | - | -82 | - | ? | -
CCC1(C)CC(CCNS(=O)(=O)c2ccc(C)cc2)(c2ccc(C)cc2)CCO1 (configuration not stated) | - | ? | - | - | ? | ?
COC(=O)c1ccc(NC(=O)CN2C(=O)c3cccc4cccc2c34)cc1 | . | - | . | . | . | -
NNC(=O)c1oc2nc(-c3ccccc3)cc(-c3ccccc3)c2c1N | ? | - | - | - | 18.4µM | -
O=C(N/N=C/c1cc(Br)cc(Br)c1O)c1cccc(S(=O)(=O)N2CCOCC2)c1 | 0.65µM | - | - | - | - | ?
O=C(CN1CCN(CC(=O)Nc2ccc(OCc3ccccc3)cc2)CC1)Nc1ccc(F)cc1 | - | 3.66µM | - | - | - | -
Cc1c(Cl)c([N+](=O)[O-])nn1CCCC(=O)Nc1cccc(Cl)c1Cl | - | 16.4µM | - | - | - | -
Brc1ccc(-c2csc(N3CCCCCC3)n2)cc1 | - | - | - | - | - | -
CN1CCN(c2ccc(-c3ccc4ccccc4n3)cc2)CC1 | ? | 11.6µM | ? | - | 13µM | -
CN(C)S(=O)(=O)c1cccc(NC(=O)CSc2nncn2-c2ccccc2)c1 | - | - | - | - | 0.65µM | ?

Screens (PubChem)
